Screening results deposited in PubChem by National Center for Advancing Translational Sciences (NCATS).
D2 ag-1 = activates the human D2 dopamine receptor; P14416; 340,000 tested, 0.53% active; HEK293 T-REx D2 cells, calcium flux agonist mode; activation, % at 2 µM;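 active = activation over 3 SD above normal in the single-dose calcium agonist read, cut at about 30% in these data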; note: 0% is about no effect
Target sequence (P14416 whole entry, looked up): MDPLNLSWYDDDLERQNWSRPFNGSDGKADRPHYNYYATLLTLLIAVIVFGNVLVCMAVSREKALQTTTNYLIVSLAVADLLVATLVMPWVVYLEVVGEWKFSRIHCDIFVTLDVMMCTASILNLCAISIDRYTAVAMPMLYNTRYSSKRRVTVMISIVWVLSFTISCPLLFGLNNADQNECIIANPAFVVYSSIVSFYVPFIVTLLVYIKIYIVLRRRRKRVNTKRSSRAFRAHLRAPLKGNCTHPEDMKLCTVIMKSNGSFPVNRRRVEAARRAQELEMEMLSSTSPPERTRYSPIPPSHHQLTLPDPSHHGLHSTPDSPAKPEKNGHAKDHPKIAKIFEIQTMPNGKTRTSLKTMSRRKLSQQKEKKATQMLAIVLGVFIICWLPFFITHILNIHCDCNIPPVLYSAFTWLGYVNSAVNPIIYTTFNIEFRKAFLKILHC
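Calcium-flux readout, 1 cycle/sec over 180 s following compound pin transfer, in inducible HEK293 Trex D2 cells (force-coupled); dopamine controls included. Positive calcium responses during this window marked compounds as potential agonists.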
D2 PAM-1 = potentiates the human D2 dopamine receptor allosterically | DiscoveRx D2 beta-arrestin cells, luminescence, 90 min; 100% = 57 uM dopamine signal | potentiation, % (test concentration not listed) | 360,000 tested, 0.23% active; in the data active = potentiation above about 50%
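D2 cells co-treated with compound plus 50 nM dopamine (EC20) for 90 min at 37 deg C to detect potentiation. Beta-arrestin recruitment was read as enzyme-fragment luminescence after 1 h at ambient temperature. Full response was set by 57 uM dopamine.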
D2 ag-2 = human D2 receptor agonism in beta-arrestin assay; 360,000 tested, 0.084% active; activation, % (test concentration not listed); P14416; DiscoveRx PathHunter D2 beta-arrestin, luminescence, 90 min; 100% = 57 uM dopamine signal; in the data active = activation above about 40%
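DiscoveRx PathHunter D2 beta-arrestin cells (2,100/well) attached overnight, then compound-stimulated 90 min at 37 C in HBSS/10 mM HEPES/0.1% Tween-20 buffer; beta-galactosidase complementation read by luminescence after 1 h at ambient temperature. Dopamine 57 uM final (EC100) as control.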
D2 PAM-2 = D2 dopamine receptor (human) potentiation; P14416; HEK293 T-REx D2, calcium flux, EC20 dopamine potentiation; potentiation, % at 10 µM; 340,000 tested, 0.34% active; AID 485347;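 active = potentiation over 3 SD above the plate norm, cut at about 30% in these data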; note: 0% is about no effect
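Tetracycline-induced HEK293 T-REx cells force-coupled to calcium signalling expressed D2; compounds were pin-added after a 10 s baseline, read kinetically 180 s, then an EC20 dopamine challenge followed with a further 180 s calcium read.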
D2 antagonist = antagonizes the human D2 dopamine receptor | P14416 | HEK293 TREx D2 cells, calcium flux, dopamine EC80 | inhibition, % at 10 µM | 340,000 tested, 2% active | AID 485344; in the data active = inhibition above about 30%; inactive = below that, where a call was filed; note: 0% is about no effect
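Overnight-induced (tetracycline, 30 C) HEK293 T-REx cells carrying force-coupled D2 receive a no-wash calcium dye, then compound, then EC80 dopamine at 180 s; signals are read kinetically throughout.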
An asterisk follows results filed as active. Hits are enriched below; roughly 2.4% of the tested compounds scored in any of these assays.

Results for Cc1cc(OCC(=O)Nc2ccc(Br)cc2)cc2c1C(=O)CC(C)(C)O2 ?
D2 ag-1: 1; D2 PAM-1: -4; D2 ag-2: -3; D2 PAM-2: -3; D2 antagonist: 41*

What do the screens show for `CCOC(=O)c1c(C=O)c2sc(C)cc2n1C`?
D2 ag-1: 0; D2 PAM-1: -6; D2 ag-2: -1; D2 PAM-2: 8; D2 antagonist: 43*

What do the screens show for `Cc1ccc([N+](=O)[O-])cc1NC(=O)CN(C1CCCCC1)S(=O)(=O)c1ccc(Cl)cc1`?
D2 ag-1: 0; D2 PAM-1: -37; D2 ag-2: -1; D2 PAM-2: -18; D2 antagonist: 53*

How did N/C(Cc1ccc([N+](=O)[O-])cc1)=N\OC(=O)Cc1ccccc1 do in these assays?
D2 ag-1: -1; D2 PAM-1: -1; D2 ag-2: 15; D2 PAM-2: 9; D2 antagonist: 11

What do the screens show for `O=C1NC2(CCOc3ccccc32)C(=O)N1CC(=O)N(Cc1ccccc1)C1CCS(=O)(=O)C1` (stereo unspecified)?
D2 ag-1: -1; D2 PAM-1: 5; D2 ag-2: -2; D2 PAM-2: 24; D2 antagonist: 40*

What do the screens show for `CCCN(c1ccccc1F)S(=O)(=O)c1ccc2c(c1)C(C)(C)C(=O)N2C`?
D2 ag-1: 0

How did COc1ccc(Cc2noc(-c3ccccc3)n2)cc1OC do in these assays?
D2 ag-1: 2; D2 PAM-1: -2; D2 ag-2: 0; D2 PAM-2: 1; D2 antagonist: 33*

What do the screens show for `CN(O)/C=C1\C(=O)Nc2ccccc21`?
D2 ag-1: 1; D2 PAM-1: 131*; D2 ag-2: 8; D2 PAM-2: 13; D2 antagonist: -2

How did COc1ccc(C(=O)Nc2c3c(nn2C(C)(C)C)CS(=O)(=O)C3)cc1OC do in these assays?
D2 ag-1: 0; D2 PAM-1: -6; D2 ag-2: -4; D2 PAM-2: 14; D2 antagonist: 35*

What do the screens show for `O=C(O)c1ccc2nc3c(nc2c1)-c1ccccc1C3=O`?
D2 ag-1: 1; D2 PAM-1: -17; D2 ag-2: -5; D2 PAM-2: 8; D2 antagonist: 34*

What do the screens show for `CCc1ccc(NC(=O)C(=O)NNC(=O)c2ccc(OC)cc2)cc1`?
D2 ag-1: 1; D2 PAM-1: -1; D2 ag-2: -5; D2 PAM-2: -14; D2 antagonist: 43*

How did CCC(=O)Nc1ccc(N/C(N)=N/c2nc(C)cc(C)n2)cc1 do in these assays?
D2 ag-1: 1; D2 PAM-1: -21; D2 ag-2: -3; D2 PAM-2: 4; D2 antagonist: 2

What do the screens show for `O=C(CN1CCCC1)NC(c1ccccc1)c1ccccc1`?
D2 ag-1: 2; D2 PAM-1: -13; D2 ag-2: -2; D2 PAM-2: -6; D2 antagonist: -6

What do the screens show for `Cc1csc2nc(COC(=O)c3ccccc3NC(=O)COc3ccccc3F)cc(=O)n12`?
D2 ag-1: -2; D2 PAM-2: 0

How did CC(C)N(C(=O)CN1C(=O)C(=O)c2ccccc21)c1ccccc1 do in these assays?
D2 ag-1: 2; D2 PAM-1: -2; D2 ag-2: -3; D2 PAM-2: 0; D2 antagonist: 36*

How did CC(C)N(Cc1nc(-c2ccccc2)no1)C(=O)CN1C(=O)c2ccccc2C1=O do in these assays?
D2 ag-1: 0; D2 PAM-1: 5; D2 ag-2: 5; D2 PAM-2: 36*; D2 antagonist: -6

How did Cc1nn2c(=O)cc(COC(=O)c3ccccc3NC(=O)c3ccccc3C)nc2s1 do in these assays?
D2 ag-1: 1; D2 PAM-2: 7

How did COc1ccc(-c2cc(C(F)(F)F)n3nc(C(=O)NCc4ccco4)cc3n2)cc1 do in these assays?
D2 ag-1: 0; D2 PAM-1: -8; D2 ag-2: -2; D2 PAM-2: 16; D2 antagonist: 14

What do the screens show for `COC(=O)c1cc2c(ccn2-c2ccc(F)cc2)n1Cc1ccc(C#N)cc1`?
D2 ag-1: 6; D2 PAM-1: -5; D2 ag-2: -3; D2 PAM-2: 1; D2 antagonist: -5
